NS1 function inh = qHTS Assay for Inhibitors of Influenza NS1 Protein Function; Potency, µM (doses to about 46.1 µM), for inactives: at the top dose activity, positive = more growth; AID 2326, 2010; hit rate 0.4% among 270,000; calls by dose curve; note: actives are rising curves; nearly all actives have a fitted effect of over 50% in size
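Compounds were scored for reversing the slow growth caused by influenza A NS1 in S. cerevisiae, measured by optical density at 600 nm. Assay medium contained 2% galactose at pH 6.0; NS1-free yeast of the same strain were the positive control.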
AMA1 RON2 block = qHTS for Inhibitors of AMA1-RON; Towards Development of Antimalarial Drug Lead: Primary Screen | Plasmodium falciparum AMA1 (3D7) - RON2 peptide interaction | AlphaScreen AMA1-biotinylated RON2 peptide binding | Potency, µM (titrated, usually from 58.2 µM), for the others: at the top dose activity change, negative = inhibition, hits mostly inhibitors | hit rate 0.2% among 360,000 | AID 720542, 2013;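 note: 0% = vehicle wells and -100% = peptide control; nearly all actives have a fitted effect of over 45% in size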
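AMA1 (3D7) with his tag at 25 nM final met compounds first, then biotinylated RON2 peptide at 25 nM; detection used donor plus acceptor beads, 10 µg/mL apiece, read by AlphaScreen after 30 min at room temperature.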
SARS PLpro yeast = qHTS of Yeast-based Assay for SARS-CoV PLP | S. cerevisiae expressing SARS-CoV PLpro, growth rescue | Potency, µM (highest dose often 32.9 µM), inactives show at the highest dose activity, positive = growth rescue, actives largely listed as activators | hit rate 0.19% among 330,000; calls by dose curve; note: 0% is about no effect; nearly all actives have a fitted effect of over 55% in size
Pf growth 96h = Primary qHTS for delayed death inhibitors of the malarial parasite plastid, 96 hour incubation; P. falciparum luciferase reporter growth, 96 h; Potency, µM (doses to about 28.7 µM), for inactives: at the top dose activity change, negative = inhibition, usual class: inhibitors; hit rate 6.9% among 320,000; note: % is set by controls: 0 for no effect and ±100 for the full control effect
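Luminescence readout: decreased luciferase signal marks inhibited growth of reporter-expressing P. falciparum in infected red cells (2% hematocrit, 0.05% parasitemia final), exposed to compound two generations (96 h, 37 C, 5% CO2).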
Pf growth 48h = Primary qHTS for delayed death inhibitors of the malarial parasite plastid, 48 hour incubation | P. falciparum luciferase growth in erythrocytes, 48 h | Potency, µM (doses to about 28.7 µM), for the others: at the highest dose activity change, negative = inhibition, hits mostly inhibitors | hit rate 5.9% among 310,000 | AID 504832, 2011; note: % is set by controls: 0 for no effect and ±100 for the full control effect
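Read-out is firefly luciferase luminescence from an integrated reporter in P. falciparum, so falling signal marks reduced parasite growth. Infected erythrocytes were at 2% hematocrit and 0.1% parasitemia (final) in Albumax-supplemented RPMI 1640.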
HCV inhibitor = qHTS Assay for Inhibitors of Hepatitis C Virus (HCV); hit rate 3.4% among 340,000; Potency, µM (highest dose often 41.8 µM), without a hit: top-dose activity change, negative = inhibition, usual class: inhibitors; AID 651820, 2012; Huh7.5.1 HCVcc-Cre infection, luciferase reporter, 44 h; note: % is set by controls: 0 for no effect and ±100 for the full control effect
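HCVcc-Cre virus at an moi near 0.5 was added right after compound to cells cultured 4 h from seeding (1,000 cells/well). Luciferase activity was determined 44 h later, 15 min after substrate addition at RT.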
* = called active by the depositor; ? = inconclusive; / = not tested or not shown; [ ] = remark or other dose. In the library only some 12% were active in any assay of this set; here they are far more common. Unless noted, calls come from the whole dose curve; as a rule, active = well fitted curve in the direction sought with a large enough effect; inconclusive = small, poorly fitted or top-dose-only effect, or another doubt; inactive = no such curve, though single readings can be large; an effect the other way counts as inactive or inconclusive. Potency is the fitted concentration of half-maximal effect.

SMILES | NS1 function inh | AMA1 RON2 block | SARS PLpro yeast | Pf growth 96h | Pf growth 48h | HCV inhibitor
COCCN(C(=O)c1ccc(N(C)S(=O)(=O)c2ccc(C)cc2)cc1)c1c(N)n(CC(C)C)c(=O)[nH]c1=O | / | 5% | / | / | / | 15%
C[C@@H]1CC[C@]2(C(=O)O)CC[C@]3(C)C(=CCC4[C@]56CC[C@@](O)(OC5)C(C)(C)C6CC[C@]43C)C2[C@H]1C (stereo partly specified) | / | -15% | -2% | -1% | ? | 2µM*
CCOC(=O)C1CCCN(C(=O)c2ccc3c(c2)N(C)C(=O)/C(=C/c2ccccc2Cl)S3)C1 (stereo unspecified) | -4% | -11% | -6% | 0.41µM* | ? | 11µM*
Cc1ccc(NC(=O)CCC(=O)NNC(=O)Nc2cccc(Cl)c2)c(C)c1 | 5% | 106% | -5% | -82% | ? | 15%
CCn1ccnc1CN(C)C(=O)CC1C(=O)NCCN1Cc1c(F)cccc1Cl (stereo unspecified) | -4% | -13% | 0% | 10µM* | 48% | 11%
COc1ccc(C(NC(C)=O)c2cc(Cl)c3cccnc3c2O)cc1OC (stereo unspecified) | / | -1% | 5% | 7% | 9.3µM* | 2µM*
COc1ccc(C=O)c(-c2c(-c3ccccc3OC)sc3ccccc23)c1 | / | -16% | / | / | / | /
C=C[C@@]1(C)C[C@H](OC(=O)CSC(C)(C)CNC(=O)[C@@H](N)C(C)C)[C@@]2(C)C(C)CC[C@@]3(CCC(=O)[C@@H]32)[C@H](C)[C@H]1O (stereo partly specified) | / | / | / | -18% | 1.1µM* | /
O=C(NCC(=O)N(CCc1ccccc1)C(C(=O)NC1CCCC1)c1cccnc1)c1ccco1 (stereo unspecified) | -12% | 8% | 14% | 3% | 15µM* | 6%
CCOC(=O)CSc1ccc(C(=O)N2CCC3(CC2)OCCO3)cc1[N+](=O)[O-] | -4% | 1% | 5% | 7.4µM* | ? | 1%
O=C(Nc1ccc(C(=O)Nc2ccccc2Cl)cc1)c1cccnc1 | -4% | 3% | -8% | -11% | -5% | -13%
NS(=O)(=O)c1ccc(N2N=C(c3ccccc3)CC2c2ccc(Br)cc2)cc1 (stereo unspecified) | / | 44% | / | / | / | /
COc1ccc(C(=O)NCCCn2ccnc2)cc1 | -9% | -10% | -4% | 0% | -20% | 1%
Cc1cc(C)nc(N/N=C/C2=C(O)CC(c3ccccc3)CC2=O)n1 (stereo unspecified) | -41% | / | -5% | -10% | ? | /
C/C(N)=C(/C#N)C(=O)COC(=O)c1cc(C)n(-c2ccc(F)cc2)c1C | -5% | 18% | -15% | 3.3µM* | 8.3µM* | ?
COC(=O)c1ccc(S(=O)(=O)NCCSc2nnc3c4ccccc4n(C)c3n2)cc1 | -49% | -4% | -5% | -2% | ? | 10µM*
C1C[C@@H]2CN(CCCN3CCOCC3)[C@@H](C1)O2 | -3% | / | / | / | / | /
Cc1ccc(Cl)cc1N1CCN(C(=O)COc2ccc(S(=O)(=O)NC(C)C)cc2)CC1 | 9% | -1% | -3% | ? | / | 10µM*
CC1CCCC(NC(=O)CCC(=O)NCc2ccccc2)C1C (stereo unspecified) | 3% | -2% | -1% | -18% | -8% | 9%
O=C(NCCCl)Nc1cccnc1Cl | 0% | -15% | -1% | -3% | 6% | 9%
Oc1c(Cl)cc(CN2CCCCC2)c2cccnc12 | -64% | / | 21% | 1% | 3.7µM* | /
CC(=O)ON=C1C=CC(=C(C#N)c2ccccc2)C=C1 | / | 28µM* | / | / | / | /
COC(=O)c1cc(S(=O)(=O)N(C)C2CCCCC2)c[nH]1 | 10% | 5% | 6% | 39% | 15% | 0%
O=C(NCCN1CCOCC1)c1cnn2c(-c3ccccc3)cc(-c3ccccc3)nc12 | 8% | 57% | -3% | 10µM* | ? | 11µM*
COc1ccc(-c2noc(CN3CCCC(OCc4ccccn4)C3)n2)cc1 (stereo unspecified) | -8% | 11% | -1% | ? | ? | ?
SMILES | NS1 function inh | AMA1 RON2 block | SARS PLpro yeast | Pf growth 96h | Pf growth 48h | HCV inhibitor
CN(C)CC(NC(=O)c1cccc(S(=O)(=O)Nc2ccc3c(c2)OCO3)c1)c1ccccc1 (stereo unspecified) | / | 1% | -7%[6.58 µM] | 4.1µM* | ? | -1%
Cc1cccc(C2Nc3cccc4cccc(c34)N2)c1 | 5% | -3% | 1% | 7% | 4.7µM* | -1%
Oc1cccc(/C=N/N=C/c2cccc(O)c2O)c1O | -65% | 66% | -15% | ? | 13µM* | -7%
COc1cccc(C(=O)Nc2ccc(Oc3cccc(C(F)(F)F)c3)nc2)c1 | -2% | 5% | -2% | ? | 9.3µM* | 7.1µM*
Cc1coc2c(C)c3oc(=O)c(CCC(=O)NCCCN4CCOCC4)c(C)c3cc12 | -11% | -5% | -10% | ? | ? | ?
Clc1ccc(Cc2ccccn2)cc1 | / | 20% | / | 12% | 6% | 0%
O=c1cc(CSc2nnnn2-c2ccccc2)nc2scc(-c3ccccc3)n12 | -11% | -5% | 0% | 8.3µM* | ? | -22%
CCOC(=O)c1sc(NC(=O)c2c(C)nn(Cc3ccccc3)c2C)cc1C | -31% | -12% | -3% | 1% | 9.3µM* | 18µM*
CCCc1c(-c2cccc(Br)c2)ncn1Cc1ccccc1OC | / | -26% | / | / | / | /
CCOc1ccccc1NC(=O)C1CCCN(c2c(CC)c(C)nc3ncnn23)C1 (stereo unspecified) | -7% | 7% | 4% | 13% | 10µM* | 13µM*
CC(=O)c1ccc(NC(=S)Nc2ccc(N3CCOCC3)cc2)cc1 | / | 11% | -2% | -6% | -20% | 5%
CC(COc1cccc2ccccc12)CN1CCN(C)CC1 (stereo unspecified) | -5% | -12% | 0% | ? | ? | 5µM*
Cc1cc(O)c(-c2cc(C(=O)Nc3sc4c(c3C(=O)NCc3ccco3)CCC4)[nH]n2)cc1C | ? | 116% | 0% | 1.9µM* | 1.2µM* | ?
COC(=O)c1sccc1OCc1cccc(OC)c1 | -3% | 25% | 1% | ? | 22% | -20%
Cc1occc1-c1nnc(SCC(=O)O)n1-c1ccccc1 | 14% | -2% | 1% | -6% | 15% | 13%
COCCn1c(-c2ccc(OC)cc2)cnc1SCC(=O)Nc1cccc2ccccc12 | 11% | ? | -5% | 1.7µM* | ? | -6%
